Source: PubChem (National Center for Advancing Translational Sciences (NCATS))
An excerpt weighted towards active compounds, which were near 7.6% of everything screened.
KB-V1 cytotox: qHTS assay for MDR1-selective chemotherapeutics: Primary screen using the drug-selected MDR subline cells KB-V1; KB-V1 MDR cells viability, CellTiter-Glo, 72 h; Potency, µM (series often up to 46.1 µM), actives largely listed as cytotoxic; 3.4% of 400,000 active; further: potency means the concentration at half of the fitted maximal effect; on the % scale 0 is the no-effect control and ±100 the full control effect; nearly all actives have a fitted effect of over 60% in size
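Following 72 h at 37 degrees C with compound, KB-V1 cell viability was read by CellTiter-Glo luminescence, medium being phenol-red-free DMEM plus 10% FBS; concentration-response parameters came from normalized, curve-fitted qHTS data.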
KCNH2 3.1 block: qHTS for Inhibitors of KCHN2 3.1: Mutant qHTS; activity change, % (tested at about 1.8 µM); U2OS KCNH2 3.1, thallium flux FluxOr; stronger effect = lower value; Potassium voltage-gated channel subfamily H member 2, brain isoform KCNH2 3.1 (human); 0.95% of 340,000 active;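 active means maximum activity change below -70%; inconclusive means maximum activity change from -70% to -50%; inactive means maximum activity change above -50%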;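 further: thallium influx rate constant from kinetic fluorescence after stimulation buffer; on the % scale 0 is the no-effect control and ±100 the full control effect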
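Thallium flux via FluxOr fluorescence (Red40 quencher, 45 min loading) in U2OS cells virally expressing the KCNH2 3.1 isoform (1.77 x 10^8 /mL virus, overnight at 37 C). Rate constants from 2-min kinetic reads post-stimulation, normalised to positive and negative controls.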
MCF10A rereplic: A quantitative high throughput screen for small molecules that induce DNA re-replication in MCF 10a normal breast cells; MCF 10A DNA re-replication, Hoechst nuclear intensity, 48 h; Potency, µM (series often up to 46.1 µM), for the others: at the top dose activity, positive = re-replication, hits mostly activators; 2.9% of 350,000 active; AID 624296, 2012; further: potency means the concentration at half of the fitted maximal effect; % of control where 0% means no effect; nearly all actives have a fitted effect of over 50% in size
hERG WT inh: qHTS for Inhibitors of KCHN2 3.1: Wildtype qHTS; Voltage-gated inwardly rectifying potassium channel KCNH2 (Homo sapiens), Q12809; U2OS, BacMam KCNH2, thallium flux FluxOr; stronger effect = lower value; activity change, % at 1.84 µM; 0.37% of 340,000 active;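 active means maximum activity change below -70%; inconclusive means maximum activity change between -70% and -50%; inactive means maximum activity change above -50%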; further: on the % scale 0 is the no-effect control and ±100 the full control effect
Target sequence (Q12809 whole entry, looked up): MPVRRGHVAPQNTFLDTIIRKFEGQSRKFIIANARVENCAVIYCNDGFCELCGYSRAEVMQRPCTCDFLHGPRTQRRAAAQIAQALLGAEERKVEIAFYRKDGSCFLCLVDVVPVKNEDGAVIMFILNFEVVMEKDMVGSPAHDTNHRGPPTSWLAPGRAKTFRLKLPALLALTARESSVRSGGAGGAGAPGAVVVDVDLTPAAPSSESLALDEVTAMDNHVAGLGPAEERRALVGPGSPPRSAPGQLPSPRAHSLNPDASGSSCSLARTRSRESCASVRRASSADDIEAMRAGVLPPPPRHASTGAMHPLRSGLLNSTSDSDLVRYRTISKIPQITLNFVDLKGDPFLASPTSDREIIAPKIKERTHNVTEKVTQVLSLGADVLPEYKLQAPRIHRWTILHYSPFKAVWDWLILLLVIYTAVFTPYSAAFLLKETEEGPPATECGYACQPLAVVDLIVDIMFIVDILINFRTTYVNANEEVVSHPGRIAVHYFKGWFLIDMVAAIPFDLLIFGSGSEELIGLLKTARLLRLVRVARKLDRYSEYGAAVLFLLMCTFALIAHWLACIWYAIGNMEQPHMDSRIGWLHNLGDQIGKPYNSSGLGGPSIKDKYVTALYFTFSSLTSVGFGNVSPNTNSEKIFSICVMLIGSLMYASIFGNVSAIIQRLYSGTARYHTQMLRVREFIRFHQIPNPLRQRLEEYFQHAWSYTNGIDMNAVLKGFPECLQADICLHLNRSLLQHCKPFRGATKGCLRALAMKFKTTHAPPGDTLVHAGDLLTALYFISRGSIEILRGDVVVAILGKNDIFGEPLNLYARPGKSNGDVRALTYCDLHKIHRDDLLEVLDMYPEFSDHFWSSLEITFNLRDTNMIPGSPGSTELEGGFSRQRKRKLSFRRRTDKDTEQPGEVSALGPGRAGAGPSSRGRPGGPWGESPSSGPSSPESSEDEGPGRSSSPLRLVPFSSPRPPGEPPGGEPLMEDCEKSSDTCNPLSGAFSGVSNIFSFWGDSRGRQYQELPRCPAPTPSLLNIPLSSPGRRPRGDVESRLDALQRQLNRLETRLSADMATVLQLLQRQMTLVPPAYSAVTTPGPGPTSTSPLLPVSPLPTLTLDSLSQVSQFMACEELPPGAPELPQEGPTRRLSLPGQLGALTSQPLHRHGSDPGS
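U2OS cells transduced with wild-type KCNH2 virus are loaded with FluxOr dye for 45 min, and thallium flux is measured in kinetic reads before and after stimulation buffer. Rate constants are normalized to DMSO controls.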
KB-3-1 cytotox: qHTS assay for MDR1-selective chemotherapeutics: Primary screen using the parental adenocarcinoma cell KB-3-1. KB-3-1 viability, CellTiter-Glo ATP luminescence, 72 h. Potency, µM (series often up to 46.1 µM), hits mostly cytotoxic. 1.4% of 400,000 active; further: potency means the concentration at half of the fitted maximal effect; on the % scale 0 is the no-effect control and ±100 the full control effect; nearly all actives have a fitted effect of over 60% in size
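Parental KB-3-1 adenocarcinoma cells in phenol-red-free DMEM with 10% FBS were pin-treated with compounds at several concentrations, incubated 72 h at 37 °C, and viability read by CellTiter-Glo luminescence; concentration-effect curves were fitted after normalization.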
SW480 rereplic: A quantitative high throughput screen for small molecules that induce DNA re-replication in SW480 colon adenocarcinoma cells; SW480 DNA re-replication, Hoechst DNA content imaging, 48 h; Potency, µM (series often up to 46.1 µM), without a hit: top-dose re-replication activation, most hits filed as activators; 1.8% of 340,000 active; AID 624297, 2012; further: potency means the concentration at half of the fitted maximal effect; % of control where 0% means no effect; nearly all actives have a fitted effect of over 55% in size
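Treated cells incubate 48 hr (37 C, 5% CO2), are stained 40 min with Hoechst, and nuclear fluorescence is enumerated; a rise in nuclei with high DNA signal marks re-replication.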
Starred values were filed as active, the others as inactive. Unless noted, the call rests on the fitted dose curve; in most records, active means well fitted curve in the direction sought with a large enough effect; inconclusive means small, poorly fitted or top-dose-only effect, or another doubt; inactive means no such curve, though single readings can be large; an effect the other way counts as inactive or inconclusive.

Results for COC(=O)[C@H](Cc1ccccc1)NC(=O)Cn1cnc(C(=O)Nc2ccc(C)c(C)c2)n1 ?
KB-V1 cytotox: inactive; MCF10A rereplic: 9%; hERG WT inh: -3; KB-3-1 cytotox: inactive; SW480 rereplic: -37%

How did COc1ccc2c(C)c(CCC(=O)NCCc3ccc(OC)c(OC)c3)c(=O)oc2c1 do in these assays?
KB-V1 cytotox: inactive; KB-3-1 cytotox: inactive

What do the screens show for `COc1ccc2cc(/C=N/O)c(Cl)nc2c1`?
KB-V1 cytotox: inconclusive; KCNH2 3.1 block: -11; MCF10A rereplic: 0%; hERG WT inh: 5; KB-3-1 cytotox: inactive; SW480 rereplic: 16%

Results for CCOc1ccc(-c2nc(N)ncc2-c2ccc(Cl)cc2)c(O)c1 ?
KB-V1 cytotox: inactive; KCNH2 3.1 block: 1; MCF10A rereplic: inconclusive; hERG WT inh: 2; KB-3-1 cytotox: inactive; SW480 rereplic: -30%

Results for CC(=O)c1cccc(NC(=O)CN2C(=O)CN(C)C(=O)c3ccccc32)c1 ?
KB-V1 cytotox: inactive; KB-3-1 cytotox: inactive

Results for CN(C)c1cc[n+](CC(=O)Nc2ccc(Cl)c([N+](=O)[O-])c2)cc1 ?
KB-V1 cytotox: inactive; KCNH2 3.1 block: 9; MCF10A rereplic: inconclusive; hERG WT inh: -4; KB-3-1 cytotox: 6.5µM*; SW480 rereplic: 3%

Results for O=C(COc1ccccc1)NNc1c2ccccc2nc2ccccc12 ?
KB-V1 cytotox: 18µM*; KCNH2 3.1 block: -9; MCF10A rereplic: 22%; hERG WT inh: 6; KB-3-1 cytotox: inactive; SW480 rereplic: -1%

Results for CCN1CCN(c2cccc(Nc3nn4c(=O)c5ccccc5nc4s3)c2)CC1 ?
KB-V1 cytotox: inactive; KB-3-1 cytotox: inactive

Results for COc1ccccc1CN1[C@@H](CC(C)=O)c2cc(C(F)(F)F)ccc2S1(=O)=O ?
KB-V1 cytotox: inactive; KCNH2 3.1 block: -1; MCF10A rereplic: -3%; hERG WT inh: -12; KB-3-1 cytotox: inactive; SW480 rereplic: 0%

Results for C[C@H]1CN([C@@H](C)CO)C(=O)Cc2cc(NC(=O)CCC(F)(F)F)ccc2O[C@H]1CN(C)S(=O)(=O)c1ccc(F)cc1 ?
KB-V1 cytotox: inactive; KCNH2 3.1 block: -3; MCF10A rereplic: 15µM*; hERG WT inh: 4; KB-3-1 cytotox: 5.2µM*; SW480 rereplic: inconclusive

Results for CCOC(=O)C1CCCN(C(=O)c2ccc3nc(-c4cccc(OC)c4)oc3c2)C1 (stereo unspecified) ?
KB-V1 cytotox: inactive; KCNH2 3.1 block: 4; MCF10A rereplic: inconclusive; hERG WT inh: -14; KB-3-1 cytotox: 5.8µM*; SW480 rereplic: 16µM*

What do the screens show for `COc1cccc(-c2cnc(C(O)c3c(C)cccc3C)[nH]2)c1` (stereo unspecified)?
KB-V1 cytotox: inactive; KB-3-1 cytotox: inactive

Results for CCNc1ccc(S(=O)(=O)N(C)C)cc1NCC(=O)Nc1ccc(Br)cc1F ?
KB-V1 cytotox: 16µM*; KCNH2 3.1 block: -2; MCF10A rereplic: 5%; hERG WT inh: 13; KB-3-1 cytotox: inactive; SW480 rereplic: 2%

What do the screens show for `CCc1ccc(-n2c(SCC(=O)c3ccc4c(c3)NC(=O)CO4)nc3ccccc3c2=O)cc1`?
KB-V1 cytotox: inconclusive; KCNH2 3.1 block: -13; MCF10A rereplic: -4%; hERG WT inh: -24; KB-3-1 cytotox: 21µM*; SW480 rereplic: 1%

How did CC(Sc1nn(-c2ccc(F)cc2)c(=S)s1)C(=O)c1c(N)n(C)c(=O)n(C)c1=O (stereo unspecified) do in these assays?
KB-V1 cytotox: 6.5µM*; KCNH2 3.1 block: -2; MCF10A rereplic: 29%; hERG WT inh: -13; KB-3-1 cytotox: inconclusive; SW480 rereplic: -6%

How did COCCn1c(SCC(=O)Nc2ccc(S(=O)(=O)N3CCOCC3)cc2)nc2ccccc21 do in these assays?
KB-V1 cytotox: 5.2µM*; KCNH2 3.1 block: -4; MCF10A rereplic: 16%; hERG WT inh: 1; KB-3-1 cytotox: inactive; SW480 rereplic: -2%

How did Clc1ccc(-n2ncc3c(NCc4ccco4)ncnc32)cc1 do in these assays?
KB-V1 cytotox: inconclusive; KCNH2 3.1 block: -11; MCF10A rereplic: inconclusive; hERG WT inh: -5; KB-3-1 cytotox: 5µM*; SW480 rereplic: inconclusive

How did COc1ccc(N=C2NC(=O)/C(=C/c3ccc(O)c(OC)c3)S2)cc1 do in these assays?
KB-V1 cytotox: inconclusive; KCNH2 3.1 block: 12; MCF10A rereplic: inconclusive; hERG WT inh: 4; KB-3-1 cytotox: inconclusive; SW480 rereplic: 23µM*

What do the screens show for `O=C(NCc1ccccc1F)C1CCCN(C(=O)Nc2ccc(F)cc2)C1` (stereo unspecified)?
KB-V1 cytotox: inactive; KCNH2 3.1 block: -3; MCF10A rereplic: -6%; hERG WT inh: -1; KB-3-1 cytotox: inactive; SW480 rereplic: -26%

What do the screens show for `Cc1cc(NCCCN2CCOCC2)n2c(nc3ccccc32)c1C#N`?
KB-V1 cytotox: inactive; KCNH2 3.1 block: -7; MCF10A rereplic: inconclusive; hERG WT inh: -10; KB-3-1 cytotox: inactive; SW480 rereplic: inconclusive

Results for CCN(CC(=O)Nc1ccc(NC(C)=O)cc1)C(=O)c1cccc(N2C(=O)c3ccccc3C2=O)c1 ?
KB-V1 cytotox: inconclusive; KCNH2 3.1 block: -35; MCF10A rereplic: -3%; hERG WT inh: -13; KB-3-1 cytotox: inactive; SW480 rereplic: -10%

Results for O=C(NNC(=O)C1[C@H]2CCCC[C@@H]12)NC1CCCCC1 (stereo partly specified) ?
KB-V1 cytotox: inactive; KCNH2 3.1 block: -76*; MCF10A rereplic: 3%; KB-3-1 cytotox: inactive; SW480 rereplic: -27%

Results for COc1ccc(S(=O)(=O)N2CCSC2c2ccccc2)cc1 (stereo unspecified) ?
KB-V1 cytotox: 23µM*; KCNH2 3.1 block: -17; MCF10A rereplic: inconclusive; hERG WT inh: 7; KB-3-1 cytotox: inconclusive; SW480 rereplic: 8%

Results for O=C(CCN1CCCC1)c1cccs1 ?
KB-V1 cytotox: inactive; KCNH2 3.1 block: 4; MCF10A rereplic: 23µM*; hERG WT inh: 1; KB-3-1 cytotox: inactive; SW480 rereplic: 103%
